Results taken from PMC5540273 (PLoS ONE, 2017).
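Also: kd values determined as follow-up on hits from a single-replicate KINOMEscan panel screen.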

## Fc1cccc(COc2ccc(Nc3ncnc4sc(-c5ccc[nH]5)cc34)cc2Cl)c1 [GW707818]
PRKCH
  Kd: > 10000 nM

## Cl.Cl.c1ccc(-c2cc3ccncc3cc2OC2CCNCC2)cc1 [GSK1122999]
PRKCE
  Kd: 640 nM
PRKCH
  Kd: 390 nM

## O=C(c1ccc(-c2cc(-c3c[nH]nc3-c3ccccn3)ccn2)cc1)N1CCCC1 [GW792479]
PRKCI
  Kd: > 10000 nM

## Cc1cccc(-c2nc(Nc3ccc4[nH]nnc4c3)c3ccccc3n2)n1 [GW867587]
PRKD1
  Kd: 61 nM
PRKD2
  Kd: 83 nM

## NC(=O)c1sc(-n2cnc3ccccc32)cc1OCc1ccccc1F [GSK1024306]
PLK1
  Kd: 9.6 nM
PLK2
  Kd: 25 nM
PLK3
  Kd: 52 nM

## COc1cc2ncnc(Nc3ccc(OCc4ccccc4Br)c(Cl)c3)c2cc1OC.Cl [GI261590]
PKN1
  Kd: > 10000 nM
PRKCQ
  Kd: > 10000 nM
